Assay [1] addresses Albumin (Bos taurus) (UniProt P02769). Nature of the assay: bovine serum albumin binders on microarray, profiling panel, artefact control for SMM control protein annotation, biochemical, small-molecule microarray, Alexa647 label, 635/667 nm fluorescence (AID 1118).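 Also: score merges 667 nm emission intensity and signal-to-noise per printed compound spot.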 Conditions: BSA-A647 binding, fluorescence 635 nm, higher = more signal.
The nature of assay [2]: small-molecule microarray binders of probe aXIP, primary screen, biochemical, NeuroSMM set, 635/667 nm fluorescence (AID 1119).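 Also: probe is the protein aXip251-270 applied at 1 µg/mL to compound-printed slides; binding of probe to printed compounds measured as 667 nm fluorescence plus signal to noise.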 Conditions: higher = more signal, called active from +8 up or from −8 down.
Assay [3] can be described thus: small-molecule binders of probe aNOTCH3, primary screen, biochemical, small-molecule microarray, 635/667 nm fluorescence (AID 1120).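 Also: probe is a biotin-tagged antibody raised against NOTCH3 rather than NOTCH3 protein; score merges spot fluorescence near 667 nm with spot signal to noise.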 Conditions: higher = more signal.
A short description of assay [4]: small-molecule binders of probe aNOTCH2, primary screen, biochemical, small-molecule microarray, 635/667 nm fluorescence (AID 1121).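 Also: score merges feature fluorescence read at 667 nm with its signal to noise.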 Conditions: higher = more signal.
The target in assay [5] is Carbonic anhydrase 2 (Homo sapiens) (UniProt P00918). Nature of the assay: CAII small-molecule binders, profiling panel, biochemical, small-molecule microarray, Alexa647-labelled CAII (AID 1122). Conditions: CAII-A647 binding fluorescence, higher = more signal.
Assay [6] is described as follows: COS7 lysate on small-molecule microarray, probe aHis, 635 nm (AID 1123).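 Also: z-score combines 667nm fluorescence intensity with signal-to-noise per printed compound spot.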 Conditions: COS7 cell lysate, fluorescence, higher = more signal.
Assay [7] can be described thus: compound binding in COS7 lysate, probe aLAP1, primary screen, cell lysate, small-molecule microarray (AID 1124).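 Also: lysate comes from COS7 cells expressing LAP1 and is applied at 0.3 µg/mL; score merges spot fluorescence near 667 nm with signal-to-noise over triplicate slides.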 Conditions: probe aLAP1, fluorescence, higher = more signal.
The test system of assay [8] is Sam68 (KHDRBS1). Put plainly: Sam68 small-molecule binders, primary screen, biochemical, small-molecule microarray, 635 nm fluorescence (AID 1125).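 Also: score merges 667 nm channel intensity with signal to noise over triplicate slides.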 Conditions: small-molecule microarray binding, higher = more signal.
Assay [9] deals with Chordin-like protein 2 (CHRDL2). Put plainly: CHRDL2 small-molecule binders, primary screen, biochemical, small-molecule microarray, 635 nm fluorescence (AID 1126).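 Also: printed compound slides probed with Chrdl2 protein at 4 µg/mL for 1 h at 4 C; score merges 667 nm emission intensity with signal to noise over three replicate slides.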 Conditions: small-molecule microarray binding, fluorescence 635 nm; higher = more signal.
For assay [10], the target named is Concanavalin-A (Canavalia ensiformis) (UniProt P02866). Put plainly: ConA small-molecule binders, primary screen, artefact control for SMM control protein annotation, biochemical, small-molecule microarray, Alexa647 label, 635 nm (AID 1127).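 Also: z combines 667 nm emission intensity with signal-to-noise across three replicate slides.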 Conditions: ConA-A647 binding fluorescence, higher = more signal.
Chain of Concanavalin-A (Canavalia ensiformis) (P02866 whole entry, looked up): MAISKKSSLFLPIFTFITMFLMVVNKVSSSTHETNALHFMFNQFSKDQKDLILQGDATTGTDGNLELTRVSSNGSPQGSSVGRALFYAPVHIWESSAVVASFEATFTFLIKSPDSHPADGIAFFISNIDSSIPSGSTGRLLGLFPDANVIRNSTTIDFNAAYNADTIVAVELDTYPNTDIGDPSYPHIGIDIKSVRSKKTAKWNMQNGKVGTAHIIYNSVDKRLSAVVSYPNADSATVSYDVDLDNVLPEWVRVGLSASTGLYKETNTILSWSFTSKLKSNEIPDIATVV
A short description of assay [11]: anti-His antibody binders, primary screen, artefact control for SMM control protein annotation, biochemical, small-molecule microarray, 635 nm fluorescence (AID 1128).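 Also: score merges feature fluorescence with signal-to-noise for each printed compound spot.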 Conditions: anti-His Alexa647 antibody binding, higher = more signal.
Assay [12] deals with Human papillomavirus type 1a E7 protein (residues 1-88). Nature of the assay: HPV1a E7 small-molecule binders, primary screen, biochemical, small-molecule microarray, residues 1-88, 635 nm (AID 1129). Conditions: small-molecule microarray binding, fluorescence 635 nm; higher = more signal.
In assay [13] the target is Focal adhesion kinase 1 (Homo sapiens) (UniProt Q05397). Nature of the assay: small-molecule microarray binders of FAK, primary screen, biochemical, 635/667 nm fluorescence, BSA, DTT (AID 1130).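 Also: composite of spot emission at 667 nm and signal to noise over triplicate slides.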 Conditions: PTK2 binding, 635 nm fluorescence, higher = more signal.
Chain of Focal adhesion kinase 1 (Homo sapiens) (Q05397 whole entry, looked up): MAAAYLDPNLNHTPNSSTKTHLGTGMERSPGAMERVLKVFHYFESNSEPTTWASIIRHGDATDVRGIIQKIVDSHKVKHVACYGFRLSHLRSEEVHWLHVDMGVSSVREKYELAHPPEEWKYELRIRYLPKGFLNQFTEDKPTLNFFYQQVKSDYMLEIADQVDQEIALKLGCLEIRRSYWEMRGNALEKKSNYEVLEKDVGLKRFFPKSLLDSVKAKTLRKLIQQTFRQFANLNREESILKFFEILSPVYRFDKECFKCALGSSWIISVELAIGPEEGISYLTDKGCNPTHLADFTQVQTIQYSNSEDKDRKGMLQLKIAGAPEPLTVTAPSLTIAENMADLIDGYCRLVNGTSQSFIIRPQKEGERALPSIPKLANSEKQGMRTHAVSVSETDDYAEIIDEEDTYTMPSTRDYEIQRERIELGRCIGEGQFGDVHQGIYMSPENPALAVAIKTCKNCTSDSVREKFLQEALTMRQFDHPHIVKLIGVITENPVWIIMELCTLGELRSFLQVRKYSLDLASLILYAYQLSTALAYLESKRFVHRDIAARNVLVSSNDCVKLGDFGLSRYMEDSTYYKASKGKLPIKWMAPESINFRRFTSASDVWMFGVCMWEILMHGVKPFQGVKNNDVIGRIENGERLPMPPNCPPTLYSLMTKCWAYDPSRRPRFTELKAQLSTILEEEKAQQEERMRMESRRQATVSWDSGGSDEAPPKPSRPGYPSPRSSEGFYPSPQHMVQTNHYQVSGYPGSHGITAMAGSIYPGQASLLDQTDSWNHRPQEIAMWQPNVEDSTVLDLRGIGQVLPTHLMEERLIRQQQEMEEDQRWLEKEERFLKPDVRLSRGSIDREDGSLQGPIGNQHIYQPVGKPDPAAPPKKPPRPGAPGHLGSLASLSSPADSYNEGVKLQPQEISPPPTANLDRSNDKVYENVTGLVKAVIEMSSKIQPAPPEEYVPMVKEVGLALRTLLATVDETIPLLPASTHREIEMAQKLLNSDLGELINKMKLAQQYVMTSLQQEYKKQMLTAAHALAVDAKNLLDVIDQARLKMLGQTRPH
In assay [14] the test system is Fibrinogen (Alexa647-labelled). Put plainly: fibrinogen binders on compound microarrays, profiling panel, artefact control for SMM control-protein annotation, biochemical, small-molecule microarray, 635/667 nm fluorescence (AID 1131).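 Also: z-score merges 667 nm fluorescence with per-spot signal-to-noise over triplicate slides.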 Conditions: fibrinogen-A647 binding fluorescence, higher = more signal.
Assay [15] concerns the target Follistatin (Homo sapiens) (UniProt P19883). Nature of the assay: follistatin binders on small-molecule microarrays, primary screen, biochemical, small-molecule microarray, 635/667 nm fluorescence (AID 1132). Conditions: FST binding, 635 nm fluorescence, higher = more signal.
Assay [16] has as its target Fibroblast growth factor 2 (Homo sapiens) (UniProt P09038). Put plainly: FGF2 binders on small-molecule microarrays, primary screen, biochemical, small-molecule microarray, 635/667 nm fluorescence (AID 1133). Conditions: small-molecule microarray binding, FGF2, fluorescence 635/667; higher = more signal.
Assay [17] is described as follows: mitochondrial membrane potential change in A549 cells, profiling panel, cell-based, JC-1 fluorescence, basal, 24 h, 100 nL (AID 1138).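 Also: A549 lung adenocarcinoma cells under basal conditions with no added stimulus; test concentration not given here.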 Conditions: higher = more signal.
Assay [18] deals with Lefty1. Nature of the assay: Lefty1 binders on small-molecule microarrays, primary screen, biochemical, small-molecule microarray, 635/667 nm fluorescence (AID 1139). Conditions: small-molecule microarray binding, fluorescence 635/667; higher = more signal.
Assay [19] deals with wheat germ agglutinin (Triticum aestivum), Alexa647-labelled. Put plainly: wheat germ agglutinin binders on compound microarrays, profiling panel, artefact control for SMM control-protein annotation, biochemical, small-molecule microarray, 635/667 nm fluorescence (AID 1140).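 Also: score merges 667 nm feature emission with signal to noise over triplicate slides.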 Conditions: WGA-A647 binding, 635 nm fluorescence, higher = more signal.
Assay [20] deals with Luciferin 4-monooxygenase (Photinus pyralis) (UniProt P08659). Nature of the assay: firefly luciferase enzyme inhibitors, primary screen, biochemical, luminescence, purified enzyme, 2006 set (AID 1141).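 Also: cell-free assay with purified firefly luciferase at 100 ng per well in PBS; test concentration not given here.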 Conditions: SteadyGlo luminescence, 30 min, higher = more signal, called active from +8 up or from −8 down.
Chain of Luciferin 4-monooxygenase (Photinus pyralis) (P08659 whole entry, looked up): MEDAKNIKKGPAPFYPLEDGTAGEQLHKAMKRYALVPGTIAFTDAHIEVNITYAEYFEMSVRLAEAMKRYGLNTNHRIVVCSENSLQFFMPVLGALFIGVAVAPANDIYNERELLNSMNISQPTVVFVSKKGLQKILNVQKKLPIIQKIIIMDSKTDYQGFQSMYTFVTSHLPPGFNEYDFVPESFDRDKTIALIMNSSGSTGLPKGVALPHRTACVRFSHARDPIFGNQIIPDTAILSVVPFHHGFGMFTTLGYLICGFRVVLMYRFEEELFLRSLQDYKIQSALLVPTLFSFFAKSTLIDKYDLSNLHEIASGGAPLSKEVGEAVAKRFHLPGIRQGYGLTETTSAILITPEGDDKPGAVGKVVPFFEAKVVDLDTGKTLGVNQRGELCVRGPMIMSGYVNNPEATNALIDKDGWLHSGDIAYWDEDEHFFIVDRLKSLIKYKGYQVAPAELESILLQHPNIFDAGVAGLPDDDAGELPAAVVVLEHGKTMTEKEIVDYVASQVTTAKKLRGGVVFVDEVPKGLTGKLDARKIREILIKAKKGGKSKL

Structures are written as SMILES. The source made the active and inactive calls.

Chain of Follistatin (Homo sapiens) (P19883 whole entry, looked up): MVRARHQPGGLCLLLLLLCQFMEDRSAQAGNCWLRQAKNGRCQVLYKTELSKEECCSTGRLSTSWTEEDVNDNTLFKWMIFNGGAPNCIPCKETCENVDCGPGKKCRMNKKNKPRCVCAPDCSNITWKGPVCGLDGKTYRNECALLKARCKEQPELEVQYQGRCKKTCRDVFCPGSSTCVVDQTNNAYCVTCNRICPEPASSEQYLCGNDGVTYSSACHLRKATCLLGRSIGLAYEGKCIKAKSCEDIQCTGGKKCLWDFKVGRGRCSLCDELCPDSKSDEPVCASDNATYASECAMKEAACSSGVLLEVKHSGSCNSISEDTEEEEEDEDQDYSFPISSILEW
Chain of Fibroblast growth factor 2 (Homo sapiens) (P09038 whole entry, looked up): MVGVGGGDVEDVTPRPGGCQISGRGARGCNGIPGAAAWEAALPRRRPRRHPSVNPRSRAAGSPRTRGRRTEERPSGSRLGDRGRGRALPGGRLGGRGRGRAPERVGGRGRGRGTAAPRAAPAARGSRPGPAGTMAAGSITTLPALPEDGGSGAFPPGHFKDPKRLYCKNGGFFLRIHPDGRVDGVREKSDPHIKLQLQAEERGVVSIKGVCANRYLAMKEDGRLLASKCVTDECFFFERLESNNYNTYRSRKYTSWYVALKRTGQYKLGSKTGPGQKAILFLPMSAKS
Chain of Albumin (Bos taurus) (P02769 whole entry, looked up): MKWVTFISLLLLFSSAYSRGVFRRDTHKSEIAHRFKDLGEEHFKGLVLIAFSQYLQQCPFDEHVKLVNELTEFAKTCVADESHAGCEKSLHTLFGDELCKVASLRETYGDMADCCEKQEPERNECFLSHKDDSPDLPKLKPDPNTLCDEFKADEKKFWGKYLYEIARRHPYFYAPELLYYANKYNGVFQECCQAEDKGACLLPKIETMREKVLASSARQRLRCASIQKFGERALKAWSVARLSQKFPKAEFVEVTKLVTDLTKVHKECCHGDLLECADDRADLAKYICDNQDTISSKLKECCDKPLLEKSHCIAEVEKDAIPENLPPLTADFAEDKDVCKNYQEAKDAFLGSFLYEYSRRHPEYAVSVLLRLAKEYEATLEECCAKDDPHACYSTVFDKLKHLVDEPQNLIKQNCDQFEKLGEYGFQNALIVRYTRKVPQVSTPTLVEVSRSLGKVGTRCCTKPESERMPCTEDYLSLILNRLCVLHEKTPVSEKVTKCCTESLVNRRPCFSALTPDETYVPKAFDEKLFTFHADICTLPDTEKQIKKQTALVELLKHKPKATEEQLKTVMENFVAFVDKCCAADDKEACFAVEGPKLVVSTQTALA

For the compound `O=C(NC1CC1)[C@@H]1c2ccccc2C(=O)N(Cc2ccccc2C(F)(F)F)[C@H]1c1ccc(CO)cc1`, the composite z-score in assay [1] is 0.289; in assay [3], 0.0194; in assay [4], -0.0173; in [5] it was 0.676; in [6] it was 2.26; in assay [7], 0.234. In addition, the composite z-score in [8] turned out to be 1.35; in [9], 0.102; in assay [10], 1.08; in assay [11], 0.911; in [12], 1.1; in [13], 0.829. In addition, the composite z-score was determined as 0.428 in assay [14]; 0.928 in assay [15]; 0.86 in assay [16]; 0.159 in assay [18]; 0.527 in assay [19]. Also, in assay [2], the composite Z-score is 2.36 (inactive). Further, the values for the z-score in [17] and in assay [20] were 2.04 and -0.945 (inactive), respectively.
With `C=CCC1(CC=C)C[C@H]2CO[C@H](c3ccc(OC)cc3)N2C1=O`, the composite z-score was -1.14 in assay [1]; -0.154 in [3]; -0.155 in [4]; 0.448 in [5]; -0.348 in assay [6]; 0.157 in [7]. Further, the composite z-score was -0.082 in assay [8]; 1.3 in assay [9]; 0.0736 in assay [10]; 0.413 in assay [11]; -0.154 in [12]; -0.256 in assay [13]. The composite z-score in assay [14] is -0.78; in [15], 1.23; in assay [16], 0.15; in assay [18] it was 0.458; in assay [19] it was 1.28. Also, the composite Z-score in assay [2] is -0.258 (inactive). Moreover, the z-score was 1.31 in assay [17] and -1.13 (inactive) in [20].
In the case of `C=CCC(OC(C)=O)[C@@H]1[C@@H](N(Cc2cccc3ccccc23)C(=O)c2cccc3ccccc23)c2cc(OCCCO)ccc2N1C(=O)Cc1ccc(OC)cc1` (stereo not given in full), the composite z-score in assay [1] was 0.107; in assay [3] it was 0.128; in assay [4], -0.0797; in assay [5] it was 0.447; in assay [6], 1.04; in [7], 0.484. In addition, the composite z-score is 0.457 in [8]; 0.0561 in assay [9]; -0.653 in assay [10]; 0.856 in [11]; 0.0512 in assay [12]; -0.0125 in assay [13]. Further, the composite z-score worked out at 0.263 in [14]; 0.921 in assay [15]; 0.103 in [16]; 0.306 in assay [18]; 0.655 in [19]. In addition, the composite Z-score in assay [2] was 0.464 (inactive). The z-score in assay [17] is 0.924; in assay [20] it was -0.378 (inactive).
With `COC(=O)c1c(CC[C@@H](CO)NC(=O)Nc2ccc(OC)cc2)oc(C(=O)Cc2ccccc2)c1C(=O)OC`, the composite z-score in assay [1] is 0.771; in assay [3], -0.004; in [4], -0.0776; in assay [5], 0.656; in assay [6], 0.261; in assay [7], 0.21. Besides, the composite z-score in [8] was 0.603; in assay [9], 0.12; in assay [10], 0.688; in assay [11], -0.177; in assay [12], 0.45; in [13] it was -0.181. The composite z-score was found to be 0.211 in assay [14]; 0.473 in assay [15]; 0.434 in assay [16]; 1.08 in assay [18]; 0.371 in assay [19]. In assay [2], the composite Z-score is 0.466 (inactive). For the same compound, the z-score was 1.02 in assay [17] and -1.37 (inactive) in [20].
As to `[N-]=[N+]=NCc1ccccc1C[C@@]1(C(=O)O)N=C(c2ccc(OCCCO)cc2)O[C@@H]1c1ccccc1`, the composite z-score is 0.433 in assay [1]; -0.133 in [3]; 0.0278 in assay [4]; 0.658 in assay [5]; 1.53 in assay [6]; 1.48 in [7]. In addition, the composite z-score in assay [8] is 0.782; in assay [9] it was -1.24; in assay [10], 0.933; in assay [11], 0.822; in assay [12] it was 0.998; in assay [13], 0.829. The composite z-score is 0.808 in [14]; 0.322 in [15]; -0.41 in assay [16]; -0.771 in assay [18]; 1.1 in assay [19]. For the same compound, in [2], the composite Z-score is 0.114 (inactive). Moreover, the z-score is 1.34 in assay [17] and -1.05 (inactive) in assay [20].

These data come from PubChem BioAssay.
